KAT2A inh – blocks human GCN5L2 histone acetyltransferase; hit rate 0.21% among 390,000; Potency, µM (highest dose often 58.9 µM), most hits filed as inhibitors; Q92830; GCN5L2 HAT assay, ThioGlo1 CoA-SH fluorescence
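ThioGlo1-coupled HAT assay: 20nM GCN5L2, 70uM acetyl-CoA, 75uM H3(1-25) peptide, pH 7.5. Fluorescence read at 340/540nm at start and after 20 min at room temperature.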
Pol iota inh – DNA polymerase iota (human) inhibition. Pol iota fluorescent replication assay, 10 min. hit rate 1% among 390,000. Potency, µM (series often up to 115 µM), hits mostly inhibitors. AID 588590
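Pol iota at 10 nM preincubated 15 min with compounds at room temperature; reaction started with fluorescent substrate, 50 nM final. Fluorescence read kinetically at 0 and 10 min; buffer-only wells as negative control.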
Pol kappa inh – inhibitors of human DNA polymerase kappa; Potency, µM (top dose mostly 107 µM), most hits filed as inhibitors; Q9UBT6; AID 588579; hit rate 0.53% among 400,000; purified Pol kappa, fluorescent DNA synthesis assay, 10 min
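Enzyme at 10 nM met test compounds for 15 min at room temperature. Substrate addition (50 nM final) began the reaction, which was monitored by fluorescence at 0 and 10 min.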
GLS inhibitor – blocks human kidney-isoform glutaminase activity; hit rate 0.21% among 410,000; GLS enzymatic activity, qHTS titration; AID 624170; Potency, µM (doses to about 45.5 µM), actives largely listed as inhibitors
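Read-out is an Amplex red fluorescence increase coupled through glutamate oxidase and HRP, measured before and after 30 min room-temperature incubation. hKGA is in 45 mM KH2PO4 (pH 8.2) with 0.02% Tween-20; glutamine added as 1mM solution.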
POLH inh – DNA polymerase eta (human) inhibition; Q9Y253; recombinant Pol eta, fluorescent DNA replication assay; Potency, µM (titrated, usually from 114 µM), hits mostly inhibitors; hit rate 1.2% among 390,000; AID 588591
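Pol eta (10 nM) was preincubated with compounds for 15 min at room temperature, after which fluorescent replication substrate (50 nM final) was added to start the reaction. Fluorescence was read kinetically at 0 and 10 min.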
POLB inh – inhibitors of human DNA polymerase beta. P06746. Pol beta primer extension/strand displacement, fluorescence kinetic. Potency, µM (titrated, usually from 114 µM), most hits filed as inhibitors. hit rate 1.3% among 340,000. AID 485314
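10 nM enzyme + cpd, 15 min RT; start with substrate 50 nM final; read 0 min and after 10 min RT. Corrected, normalized data; 4-parameter Hill curve fit.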
A number is an active result; – = inactive; ? = inconclusive; · = no result given; [ ] = remark or other dose. An excerpt weighted towards active compounds, which were near 2.4% of everything screened. The call rests on the fitted dose curve; in most records, active means well fitted inhibition curve with a large enough effect; inconclusive means small, poorly fitted or top-dose-only effect, or another doubt; inactive means no such curve, though single readings can be large or run the other way.

SMILES	KAT2A inh	Pol iota inh	Pol kappa inh	GLS inhibitor	POLH inh	POLB inh
CCN(CC)CCNc1ccc(CO)c2sc3ccccc3c(=O)c12	–	20µM	?	–	–	15.8µM
O=C(CCc1nc2sc3c(c2c(=O)[nH]1)CCCC3)NCCc1ccc(Cl)cc1	·	·	·	–	–	·
Cc1cc(O)cc2c1C(=O)/C(=C/c1ccco1)O2	–	?	?	–	–	?
CCOC(=O)c1cnc2nc(NCc3cccc(Br)c3)[nH]n2c1=O	–	–	–	–	–	–
NC[C@@H]1O[C@@H](O[C@H]2[C@@H](O)[C@H](O[C@@H]3[C@@H](O)[C@@H](N)C[C@H](N)[C@H]3O[C@H]3O[C@H](CN)[C@@H](O)[C@@H](O)[C@H]3N)O[C@H]2CO)[C@H](N)[C@@H](O)[C@@H]1O	·	·	·	–	·	·
Cc1ccc2c(CC(=O)NNC(=O)c3ccccc3O)coc2c1	–	45µM	–	–	?	·
COc1ccccc1NC(=O)CCNS(=O)(=O)c1ccc2c(c1)CCN2C(=O)C1CC1	–	–	–	–	–	–
O=S(=O)(Nc1c(Br)cc(Br)c2cccnc12)C1CCCCC1	·	–	–	·	·	·
Cc1ccc(NC(=O)c2cc(-c3ccco3)nc3ccccc23)cc1S(=O)(=O)N1CCOCC1	?	16µM	–	–	?	14µM
CCc1ccc(-c2nc(CS(=O)CC(=O)NCc3ccco3)c(C)o2)cc1 (stereo unspecified)	–	–	–	–	89µM	?
NC(=O)C(CC(=O)O)NC(=O)[C@@H]1CCCCNc2c(I)cc([N+](=O)[O-])cc2C(=O)N[C@@H](CO)C(=O)NCC(=O)N1 (stereo partly specified)	–	·	·	·	·	35µM
CCN1CC2([N+](=O)[O-])C=CC(=O)C([N+](=O)[O-])(C1)C2CC(=O)c1ccccc1 (stereo unspecified)	–	?	–	–	25µM	–
Cc1ccc(-c2cn(-c3ccccc3)c(=S)[nH]2)cc1C	–	–	–	–	–	–
O=C(/C=C/c1cccs1)Nc1scc(-c2ccccc2)c1C(=O)O	–	2.51µM	–	–	79.4µM	?
[O-][n+]1cccc2cccc(O)c21	·	–	–	–	–	·
CC1OC(OCC2OC(Oc3c(-c4ccc(O)c(O)c4)oc4cc(O)cc(O)c4c3=O)C(O)C(O)C2O)C(O)C(O)C1O (stereo unspecified)	·	·	6.3µM	·	·	·
CCOc1cccc(C=NNc2ccc(S(=O)(=O)Nc3ccccc3C(=O)O)cc2[N+](=O)[O-])c1O	–	–	–	–	–	·
COC(=O)Cc1[nH]nc2c1C(c1ccc(O)c(OC)c1)C(C#N)=C(N)O2 (stereo unspecified)	–	8.9µM	–	–	45µM	–
CCc1ccc(S(=O)(=O)/N=C2\C=C(Nc3ccc(O)cc3)C(=O)c3ccccc32)cc1	–	12.6µM	–	4.47µM	?	?
COc1ccc(-n2c(C)cc(/C=N/Nc3nnc(C)n3N)c2C)cc1	–	22.4µM	–	–	–	–
N/C(=N\OC(=O)Cc1cccs1)c1ccccc1	–	–	–	–	15.8µM	–
Cc1ccc(C)c2c(C)ccnc12	·	–	–	·	·	·
COc1cccc(C2C(C(=O)/C=C/c3ccco3)=C(O)C(=O)N2CCN2CCOCC2)c1 (stereo unspecified)	–	?	–	–	–	–
CC(=O)Nc1ccc(/C=C/C(=O)c2ccc3c(c2)OCCO3)cc1	–	?	–	–	–	–
NC(=O)N/N=C/c1ccc(N2CCOCC2)s1	–	–	–	–	–	–
SMILES	KAT2A inh	Pol iota inh	Pol kappa inh	GLS inhibitor	POLH inh	POLB inh
COc1ccc([C@]23Cc4cc(OC)c(OC)cc4C(O2)C2=C(CCCC2=O)O3)cc1	–[12.7 µM]	·	·	·	·	–[22.9 µM]
Cc1ccc(N(C)S(=O)(=O)c2nnc(NC(=O)CC(C)C)s2)cc1	–	–	–	–	–	–
Cc1occc1C(=O)NCc1cccc(CNC(=O)c2ccoc2C)c1	–	15.8µM	31.6µM	–	3.55µM	22.4µM
O=C(/C=C/c1ccc([N+](=O)[O-])cc1)/C=C/c1ccco1	–	·	·	·	·	10µM
Cc1ccc(S(=O)(=O)N(C)C)cc1NC(=O)c1cc(-c2ccco2)nc2ccccc12	–	20µM	?	–	?	–
CCCCCCC[n+]1ccc(/C=C/c2c[nH]c3ccccc23)c2ccccc21	·	?	32µM	·	·	·
CCN(CC)c1ccc(/C=C2\C(=N)N3N=C(CC(=O)N4CCOCC4)SC3=NC2=O)cc1	–	?	–	–	–	–
COc1ccc(NC(=O)c2ncoc2-c2ccco2)cc1Cl	–	–	–	–	–	–
O=C(Nc1cc(Cl)cc(Cl)c1)c1ccc(F)c(S(=O)(=O)N2CCc3ccccc32)c1	–	–	–	–	–	–
CCCSc1ncc(Cl)c(C(=O)N(Cc2ccc(N(C)C)cc2)C2CCS(=O)(=O)C2)n1 (stereo unspecified)	–	–	–	–	·	–
O=C(CCCCCNC(=O)c1ccccc1)N/N=C/c1ccco1	–	?	–	–	–	16µM
Cc1cc(C)cc(N2C(=O)C=CC2=O)c1	·	–	–	–	–	·
CCOC(=O)c1sc(=NC(=O)c2c(F)cccc2F)n(C)c1C	–	–	–	17.8µM	–	–
CCOc1ccc(C(c2c(C)[nH]n(-c3ccccc3)c2=O)c2c(C)[nH]n(-c3ccccc3)c2=O)cc1OC	–	0.71µM	–	–	–	–
CCCCCC(=O)NNC(=O)c1ccc(-c2ccccc2)cc1	–	?	–	–	–	39.8µM
CCOC(=O)C1=C(C)NC(C)=C(C(=O)OCC)C1c1cn(-c2ccccc2)nc1-c1ccco1	–	–	–	–	–	–
O=C(Nc1cccc(Cl)c1)OCCOC(=O)Nc1cccc(Cl)c1	·	–	–	–	–	·
O=C(Nc1ccc(Br)cn1)c1cccc(-c2cc3ccccc3oc2=O)c1	–	–	–	–	?	?
O=C1C(=Cc2ccncc2)CCCc2ccccc21	·	·	·	–	–	·
CCC1(C)NC(c2ccc3c(c2)OCO3)=CC(c2ccccc2O)N1 (stereo unspecified)	·	?	–	·	·	·
CCOc1ccccc1C(=O)Nc1ccc2nc3c(c(Nc4ccc(OC)c(OC)c4)c2c1)CCCC3	–	–	–	–	–	–
CC1CCN(c2c([N+](=O)[O-])c(=O)n(-c3ccccc3)c3ccccc23)CC1	1.4µM	–	–	–	–	–
Cc1nnc(NS(=O)(=O)c2ccc(N)cc2)s1	–	–	–	–	–	–
CCOc1ccc(C=NNc2ccc(S(=O)(=O)Nc3ccccc3C(=O)O)cc2[N+](=O)[O-])cc1	?	?	–	–	–	·
Cc1ccc(-c2nn(CC(=O)NC3CCCCC3)c3c2cnc2ccccc23)cc1	–	–	–	–	–	–
CC(C)(C)c1ccc(C(=O)C[n+]2cc(Br)cc(Br)c2)cc1	·	–	–	·	·	·
CCOc1ccc(NC(=O)Cn2nc(-c3ccncc3)ccc2=O)cc1	–	–	–	–	–	–

Screens as filed in PubChem BioAssay.
